The values that follow come from PubChem BioAssay (NCI).

Common to all, as to test: NCI-60 one-dose screen, 48 h (100 = growth as untreated, 0 = no growth, -100 = all killed)
One experiment relates to DU-145 prostate. The conditions noted are these: 10 µM unless noted.
Another experiment relates to K-562 leukemia. The note with it: 10 µM unless noted.
A further experiment concerns MALME-3M melanoma. The note with it: 10 µM unless noted.
In another experiment the test system is RXF 393 renal. The note with it: 10 µM unless noted.
The test system of another experiment is SF-268 CNS. The note with it: 10 µM unless noted.
The subject of a further experiment is SF-295 CNS. The note with it: 10 µM unless noted.
The test system of the next experiment is SF-539 CNS. The conditions noted are these: 10 µM unless noted.
In the next experiment the test system is M14 melanoma. The conditions noted are these: 10 µM unless noted.
The next experiment deals with HCT-15 colon. The conditions noted are these: 10 µM unless noted.
A further experiment deals with HT29 colon. The note with it: 10 µM unless noted.
Another experiment relates to SNB-75 CNS. The note with it: 10 µM unless noted.
The test system of a further experiment is SNB-19 CNS. The note with it: 10 µM unless noted.
In the next experiment the test system is PC-3 prostate. The note with it: 10 µM unless noted.
In a further experiment the test system is SK-MEL-5 melanoma. The conditions noted are these: 10 µM unless noted.
For the next experiment, the system named is UACC-62 melanoma. The conditions noted are these: 10 µM unless noted.
For another experiment, the system named is LOX IMVI melanoma. The conditions noted are these: 10 µM.
The next experiment deals with SK-MEL-28 melanoma. The conditions noted are these: 10 µM unless noted.
The test system of another experiment is UACC-257 melanoma. The conditions noted are these: 10 µM unless noted.
A further experiment has as its system U251 CNS. The note with it: 10 µM unless noted.
For a further experiment, the system named is MDA-MB-231 breast. The note with it: 10 µM unless noted.

Compounds without any hit were thinned out: in the full panel of roughly 83,000, 20% have a hit.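 In brief: 96-well plates, 48 h treatment, single concentration, percent growth endpoint.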 Unmarked numbers belong to inactive results. The source made the active and inactive calls. The calls were made as follows: active = growth percent below 10; inactive = the rest. Where a SMILES comes first, the peptide text is derived from it. [ ]: non-standard residue; d: D form. ξ: configuration not given here. ξD = NC(CC(=O)O)C(=O)O

As to `NNc1ccc(Cl)cc1Cl`, the growth in the experiment on DU-145 prostate is 108%; with K-562 leukemia, 13.4%; in the experiment on MALME-3M melanoma it was 104%; in the experiment on RXF 393 renal, 102%; with SF-268 CNS, 71.7%; with SF-295 CNS, 76.6%. In addition, the growth with SF-539 CNS was 94.5%; in the experiment on M14 melanoma, 67.6%; in the experiment on HCT-15 colon it was 79.8%; with HT29 colon, 94.2%; in the experiment with SNB-75 CNS, 80.7%; in the experiment on SNB-19 CNS, 92.5%. Besides, the growth in the experiment on PC-3 prostate was 60.4%; in the experiment with SK-MEL-5 melanoma, 86.1%; in the experiment on UACC-62 melanoma, 37.2%; in the experiment on LOX IMVI melanoma, 67.5%; in the experiment with SK-MEL-28 melanoma, 120%.
Turning to `NCC(=O)NC(CC(=O)O)C(=O)O` (centres undefined) (H-Gly-[ξD]-OH), the growth with DU-145 prostate was 105%; in the experiment with K-562 leukemia, 106%; with MALME-3M melanoma, 98.1%; in the experiment with RXF 393 renal, 109%; in the experiment with SF-268 CNS it was 107%; with SF-295 CNS, 101%. Further, the growth in the experiment on SF-539 CNS was 99.3%; with UACC-257 melanoma it was 96.5%; in the experiment with M14 melanoma, 104%; in the experiment on HCT-15 colon it was 105%; with HT29 colon it was 98.2%; with SNB-75 CNS it was 98.6%. Further, the growth with U251 CNS was 103%; with PC-3 prostate, 86.7%; in the experiment with SK-MEL-5 melanoma, 101%; in the experiment on UACC-62 melanoma it was 91.4%; with LOX IMVI melanoma it was 103%.
For the compound `CCCCCCCCCCCC[S+](C)CC(=O)[O-]` (centres undefined), the growth is 54.8% in the experiment with DU-145 prostate; 30.7% with K-562 leukemia; 51.2% in the experiment on MALME-3M melanoma; 0.613% (active) in the experiment on RXF 393 renal; 30.6% with SF-268 CNS; 38.6% with SF-295 CNS. Also, the growth is 53.7% in the experiment on SF-539 CNS; 56.7% in the experiment on UACC-257 melanoma; 43.7% with M14 melanoma; 84.6% in the experiment with HCT-15 colon; 44.7% with HT29 colon; 29.7% in the experiment on SNB-75 CNS. Besides, the growth in the experiment with U251 CNS is 43.7%; with PC-3 prostate it was 25%; in the experiment on UACC-62 melanoma, 31.8%; in the experiment on LOX IMVI melanoma, 32.9%; with SK-MEL-28 melanoma it was 62.9%.
With `O=[N+]([O-])C=C(c1ccccc1)c1ccccc1`, the growth is 87.7% in the experiment with DU-145 prostate; 29.4% in the experiment with K-562 leukemia; 80.2% in the experiment with MALME-3M melanoma; 78.5% in the experiment on RXF 393 renal; 85.7% with SF-268 CNS; 89.3% in the experiment with SF-295 CNS. Besides, the growth with SF-539 CNS was 88.2%; in the experiment with UACC-257 melanoma, 84%; in the experiment on M14 melanoma it was 79.4%; in the experiment on HCT-15 colon, 42.7%; in the experiment on HT29 colon it was 91.7%; in the experiment with SNB-75 CNS, 59.4%. Also, the growth in the experiment with SNB-19 CNS is 85.5%; with PC-3 prostate, 76.5%; with SK-MEL-5 melanoma, 88.3%; in the experiment with UACC-62 melanoma, 56.9%; with SK-MEL-28 melanoma, 90.4%.
As for `CC1(C)OCC(COC(c2ccccc2)(c2ccccc2)c2ccccc2)O1` (centres undefined), the growth is 100% in the experiment on DU-145 prostate; 111% with K-562 leukemia; 91.7% in the experiment on MDA-MB-231 breast; 116% in the experiment on RXF 393 renal; 94.2% in the experiment on SF-268 CNS; 99.2% in the experiment with SF-295 CNS. The growth is 104% with SF-539 CNS; 91.7% in the experiment with UACC-257 melanoma; 95.1% with M14 melanoma; 100% in the experiment on HCT-15 colon; 91.9% in the experiment with HT29 colon; 89.3% in the experiment with SNB-75 CNS. For the same compound, the growth is 100% with SNB-19 CNS; 89.2% in the experiment on PC-3 prostate; 105% in the experiment with SK-MEL-5 melanoma; 99.3% in the experiment with UACC-62 melanoma; 89.1% in the experiment with LOX IMVI melanoma; 103% in the experiment on SK-MEL-28 melanoma.
`COc1ccc(C(OCC2OC(n3ccc(NC(=O)c4ccccc4)nc3=O)C(O)C2O)(c2ccccc2)c2ccccc2)cc1` (centres undefined): the growth in the experiment on DU-145 prostate was 52.4%; in the experiment with K-562 leukemia, 32.7%; in the experiment with MDA-MB-231 breast, 58.2%; with RXF 393 renal it was 31%; in the experiment on SF-268 CNS, 54.2%; with SF-295 CNS, 41.7%. Further, the growth with SF-539 CNS is 42.9%; with UACC-257 melanoma it was 64.3%; in the experiment with M14 melanoma, 40.2%; in the experiment on HCT-15 colon, 20.6%; in the experiment on HT29 colon, 8.51% (active); in the experiment on SNB-75 CNS it was 34.1%. Moreover, the growth is 54.7% in the experiment with SNB-19 CNS; 33.1% in the experiment on U251 CNS; 22.9% in the experiment on PC-3 prostate; 24.2% in the experiment on SK-MEL-5 melanoma; 43.9% in the experiment on UACC-62 melanoma; 46.6% in the experiment on LOX IMVI melanoma. Moreover, the growth in the experiment with SK-MEL-28 melanoma was 55.9%.
In the case of `CCOC(=O)C1=C(C(=O)c2ccccc2)C(c2cccc([N+](=O)[O-])c2)C(C(=O)c2ccccc2)=C(C(=O)OCC)N1`, the growth in the experiment with DU-145 prostate is 97%; with K-562 leukemia, 21.5%; in the experiment with MALME-3M melanoma it was 93.1%; in the experiment on RXF 393 renal, 79.3%; in the experiment on SF-268 CNS it was 93.9%; in the experiment on SF-295 CNS, 90.2%. The growth in the experiment on SF-539 CNS is 95.7%; in the experiment on UACC-257 melanoma, 105%; in the experiment with M14 melanoma, 89.9%; in the experiment with HCT-15 colon, 66.4%; in the experiment with HT29 colon it was 94.3%; in the experiment on SNB-75 CNS, 88.4%. Further, the growth is 79.9% with U251 CNS; 86% in the experiment on PC-3 prostate; 95.9% in the experiment on SK-MEL-5 melanoma; 70.2% in the experiment with UACC-62 melanoma; -57.6% (active) in the experiment on LOX IMVI melanoma; 95.6% with SK-MEL-28 melanoma.
On to `Cc1ccc(N2C(=O)C=CC2=O)cc1`, for which the growth with DU-145 prostate is 119%; with K-562 leukemia, 0.664% (active); with MDA-MB-231 breast, 97.6%; in the experiment with RXF 393 renal, 99.7%; in the experiment with SF-268 CNS, 106%; with SF-295 CNS, 115%. For the same compound, the growth is 112% in the experiment with SF-539 CNS; 103% in the experiment with UACC-257 melanoma; 114% with HCT-15 colon; 96.3% in the experiment with HT29 colon; 89.6% in the experiment on SNB-75 CNS; 95.4% with SNB-19 CNS. Besides, the growth in the experiment with U251 CNS is 102%; in the experiment on PC-3 prostate it was 97.4%; with UACC-62 melanoma it was 104%; in the experiment on LOX IMVI melanoma it was 97.7%; in the experiment on SK-MEL-28 melanoma, 112%.
Consider `OC(Cc1cc(CC(O)(C(F)(F)F)C(F)(F)F)nc(CC(O)(C(F)(F)F)C(F)(F)F)c1)(C(F)(F)F)C(F)(F)F`, for which the growth was 24.9% in the experiment on DU-145 prostate; 9.94% (active) with K-562 leukemia; -45.6% (active) in the experiment with MDA-MB-231 breast; -17.2% (active) in the experiment on RXF 393 renal; 12.9% with SF-268 CNS; -8.82% (active) with SF-295 CNS. Moreover, the growth in the experiment on SF-539 CNS was -1.21% (active); in the experiment on UACC-257 melanoma it was -28.3% (active); with M14 melanoma, 13.7%; in the experiment on HCT-15 colon it was 9.46% (active); in the experiment on HT29 colon it was -12.1% (active); with SNB-75 CNS, -8.76% (active). Besides, the growth in the experiment with SNB-19 CNS was 16%; in the experiment with U251 CNS, -60.2% (active); in the experiment on PC-3 prostate, 4.38% (active); in the experiment on SK-MEL-5 melanoma it was -83.3% (active); in the experiment with UACC-62 melanoma, -10.6% (active); in the experiment with LOX IMVI melanoma it was 0.881% (active). In addition, the growth with SK-MEL-28 melanoma is 26.5%.
